Assay outcomes as filed in PubChem BioAssay.
Compounds with a hit are over-represented: about 4.3% of the library has one in this group of screens.
AF4-AF9 inh: inhibitors of AF4 peptide binding to AF9, primary screen, biochemical, AlphaScreen, biotin-AF4 peptide, FLAG-AF9, single point. Protein AF-9 (Homo sapiens), P42568. inhibition, % at 10 µM. 350,000 tested, 0.47% active. AID 651704, 2012;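 active means every replicate reaching a set inhibition limit, whatever the replicate mean, cut at about 25% in these data; inconclusive means mean inhibition reaches that limit but some replicates miss it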;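 further: 0% = plate neutral control median and 100% = total signal loss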
Target sequence (P42568 whole entry, looked up): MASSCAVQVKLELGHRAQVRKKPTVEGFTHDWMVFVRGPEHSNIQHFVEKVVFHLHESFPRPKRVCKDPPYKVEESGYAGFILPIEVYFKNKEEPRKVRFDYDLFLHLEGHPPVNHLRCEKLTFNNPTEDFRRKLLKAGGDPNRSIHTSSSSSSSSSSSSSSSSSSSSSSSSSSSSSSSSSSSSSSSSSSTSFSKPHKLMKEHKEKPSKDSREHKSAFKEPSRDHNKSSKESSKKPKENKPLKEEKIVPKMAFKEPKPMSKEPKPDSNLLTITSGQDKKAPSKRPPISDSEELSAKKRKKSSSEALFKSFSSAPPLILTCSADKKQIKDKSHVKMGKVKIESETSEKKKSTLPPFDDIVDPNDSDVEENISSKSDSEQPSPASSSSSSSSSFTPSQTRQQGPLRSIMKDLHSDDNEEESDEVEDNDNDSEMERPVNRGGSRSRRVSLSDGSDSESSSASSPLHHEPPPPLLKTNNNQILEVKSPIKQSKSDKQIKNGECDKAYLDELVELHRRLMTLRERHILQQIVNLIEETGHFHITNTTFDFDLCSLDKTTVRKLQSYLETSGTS
FGF22 binding: binders of human FGF22 protein, primary screen, FGF22 synaptogenesis inhibitor project, biophysical, thermal shift, single point | recombinant FGF22 thermal shift, SYPRO orange fluorescence; percent of sucrose octasulfate shift, DMSO zero | activity (Tm shift, normalised), % at 9.99 µM | 340,000 tested, 1.5% active;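 active means mean Tm shift, scaled 0 neutral to 100 positive control, at about 1.3% or above, every replicate too, limit read from the data; inconclusive means no clear call, values can overlap the other calls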
Wnt act: Wnt/beta-catenin pathway activators, primary screen, cell-based, plate reader, single point; Wnt/beta-catenin reporter cell assay, activator; activation, % at 9.35 µM; 300,000 tested, 1.2% active; AID 743398, 2014; in the data active means activation above about 30%, passing the limit was not always enough; inconclusive means no clear call, values can overlap the other calls;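 further: 0% = neutral control wells and 100% = positive control wells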
SMARCA2 act: SMARCA2 (BRM) function activators, primary screen, cell-based, luminescence, high throughput | MG213 cells, MMTV-luciferase reporter, dexamethasone, overnight | activation, % at 9.1 µM | 370,000 tested, 1% active; in the data active means activation above about 7.8%;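 further: 0% = vehicle wells and 100% = reference activator wells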
MITF act: activators of MITF-driven TRPM1 promoter reporter, primary screen, cell-based, SK-MEL-5, luciferase, single point | activation, % at 12.5 µM | AID 588334, 2011 | 300,000 tested, 0.75% active | SK-MEL-5 TRPM1-promoter luciferase, 24 h; % of positive control, neutral wells = 0;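 active means mean activation of at least 80% with every replicate also reaching 80%; inconclusive means mean reaches 80% but some replicate falls short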;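 further: 0% = neutral control wells and 100% = parthenolide positive control wells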
esBAF inh: Bmi1 luciferase reporter increase in mESCs, primary screen, esBAF inhibitor project, mouse ES cells, Bmi1 luciferase knock-in, single point; 24 h; 100% = twice the neutral-well signal; reporter increase, % at 12.5 µM; 350,000 tested, 2% active; in the data active means activation above about 40%; inconclusive means no clear call, values can overlap the other calls;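 further: 0% = median of the plate's neutral control wells and 100% = double that signal; a rise in the Bmi1 reporter signal indicates esBAF inhibition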
Active calls of the source: *; ? = inconclusive; . = no result given; ! = a repeat was not active.

SMILES	AF4-AF9 inh	FGF22 binding	Wnt act	SMARCA2 act	MITF act	esBAF inh
COc1cc(CC(=O)N(CC(C)C)C2CCS(=O)(=O)C2)cc(OC)c1OC (stereo unspecified)	1	43*	-4	-2	5	2
CN1C(=O)c2cc(NC(=O)c3cccc(F)c3)ccc2OC[C@H]2O[C@H](CC(=O)N3CCc4ccccc4C3)CC[C@@H]21	1	0	.	.	.	5
C[C@H](CO)N1C[C@H](C)[C@@H](CN(C)CC2CCCCC2)Oc2ccc(NC(=O)CCC(F)(F)F)cc2CC1=O	-6	0	.	.	.	-5
CCN(c1ccccc1)S(=O)(=O)c1cc2c(cc1C)N(C)CCO2	7	43*	-2	-2	-2	-10
O=C(Nc1ccc(F)c(F)c1)c1ccccc1	2	0	21	3	47	42*
CCOC(=O)c1c(C)[nH]c(C(=O)COC(=O)C2CC2)c1C	-2	0	-23	7	86*	?
C=CCC1(CC=C)CCCN1C(=O)C1CCC(=O)N(CCc2ccc(OC)cc2)C1 (stereo unspecified)	0	0	20	1	48	69*
Cc1ccc(OCC(=O)Nc2ccc(C)c(F)c2)c([N+](=O)[O-])n1	0	0	-3	5	114*	56*
CC(O)CNc1nc2sc3c(c2c(=O)n1Cc1ccco1)CCCCC3 (stereo unspecified)	6	0	2	3	.	33
C=CCOC(=O)c1ccc(N2CCN(c3ccccc3)CC2)nc1	0	0	5	-1	45	26
CC(C)NC(=O)Nc1ccc2c(c1)C(=O)N([C@@H](C)CO)C[C@H](C)[C@@H](CN(C)Cc1ccc3c(c1)OCO3)OCCCC[C@@H](C)O2	2	0	.	.	.	-2
CN(C)c1ncnc2c1ncn2-c1ccccc1	-5	0	4	1	26	59*
COc1ccc(NC(=S)NC(=O)c2ccc(Br)o2)cc1	.	.	24	3	90*	46*
Cc1c(-c2ccc(F)cc2)[n+](=O)c2c(n1[O-])CCCCC2	-1	0	-4	-4	24	.
CO[C@@H]1CN(C)C(=O)c2ccc(NC(=O)Nc3ccccc3)cc2OC[C@@H](C)N(C(=O)CC2CC2)C[C@@H]1C	3	0	.	.	.	-1
CO[C@@H]1CN(C)C(=O)c2cc(NC(=O)c3ccno3)ccc2OC[C@@H](C)NC[C@@H]1C	-4	0	.	.	.	-4
O=C(Nc1ccc(Nc2ccccc2)cc1)c1ccccc1F	7	0	-1	5	.	52*
Cc1cc(NCc2ccccn2)n2ncc(-c3ccc(Cl)cc3)c2n1	-1	0	?	3	.	.
CC(C)CN(CC(C)C)C(=O)c1cccc(S(=O)(=O)N2CCc3ccccc32)c1	1	44*	-3	2	-14	12
CC1(C)Cc2c(cnn2-c2ccc(F)cc2)C(NC(=O)CCN2CCCC2=O)C1 (stereo unspecified)	0	0	17	0	26	44*
Cc1nn(-c2ccccc2)c2sc(C(=O)NC3CCCCCC3)cc12	.	.	.	-4	.	.
O=C(Nc1ccc2oc(-c3ccc(Cl)c(Cl)c3)nc2c1)c1ncn[nH]1	.	.	42*	0	55	52*
CC(C)NC(=O)N[C@H]1CC[C@@H](CCNC(=O)C2CC2)O[C@@H]1CO	1	0	.	.	.	-7
CCNS(=O)(=O)c1ccc2nc(NC(=O)/C=C/c3cc(OC)c(OC)c(OC)c3)sc2c1	-1	0	50*	1	2	.
C[C@H]1CN([C@@H](C)CO)C(=O)c2cccc(NS(=O)(=O)c3ccc(Cl)cc3)c2O[C@H]1CN(C)C(=O)Nc1ccccc1	-8	0	.	.	.	1
SMILES	AF4-AF9 inh	FGF22 binding	Wnt act	SMARCA2 act	MITF act	esBAF inh
COc1ccc2[nH]c(=O)c(CNc3ccccc3C)cc2c1	6	0	39*	8	16	.
Cc1ccc(CNc2nc(C)cs2)cc1	2	0	27	4	143*	46*
C[C@H](CO)N1C[C@H](C)[C@H](CN(C)C(=O)Nc2cccc3ccccc23)OCCCC[C@H](C)Oc2ccc(NC(=O)CCCN(C)C)cc2C1=O	13	0	.	.	.	4
O=C(c1cc(COc2ccc(F)cc2Cl)on1)N1CCCCCC1	-16	0	27	4	144*	95*
NC(=O)c1ccsc1NC(=O)c1ccc(S(=O)(=O)N2CCCC2)cc1	2	0	12	2	27	38
CC/C(=C(\c1ccccc1)c1ccc(OCCN(C)C)cc1)c1ccccc1	30*!	0	-1	-3	-18	-3
C[C@H]1CN([C@@H](C)CO)C(=O)Cc2cc(NC(=O)Cc3ccccc3)ccc2O[C@@H]1CN(C)S(=O)(=O)c1cccs1	-5	-1	.	.	.	-5
COCC(=O)N1CC2(C1)[C@H](c1ccc(-c3cccc(C)c3)cc1)[C@@H](CO)N2C(=O)C1CC1	-10	.	.	.	.	.
O=C(Cc1ccccc1)Nc1ccc(N2CCCCC2)cc1	-2	41	59*	5	62	20
CC=Cc1ccc2n(c1=O)C[C@@H]1[C@@H](CO)[C@H](C(=O)N3CCN(C)CC3)N(Cc3ccccc3OC)[C@H]21 (mixture of isomers)	-2	0	.	.	.	-1
CCn1c(=NC(=O)c2ccco2)sc2cccc(F)c21	-7	0	28	5	20	70*
COc1ccc2c3c([nH]c2c1)[C@@H](CO)N(C(=O)C1CCC1)CC31CCN(C(=O)c2ccncc2)CC1	1	0	.	.	.	.
Cc1ccsc1C(=O)OCc1cc(=O)n2ccsc2n1	-5	0	54*	7	77	-9
Cc1ccccc1S(=O)(=O)N1C[C@H](O)COC[C@@H]2O[C@H](CC(=O)N3CCN(C)CC3)CC[C@H]21	-1	0	.	.	.	1
O=C1C[C@@](C(=O)NCCN2CCOCC2)(c2ccc([N+](=O)[O-])cc2)[C@@H](c2ccc(CO)cc2I)N1CC12CC3CC(CC(C3)C1)C2	27*	-2	.	.	.	.
S=c1[nH]nc(Nc2cccc(Cl)c2)s1	0	43	7	-2	1	.
Cn1ccc2cc(OCc3ccccc3)ccc21	7	0	6	4	70	49*
CCCNC(=O)N1CC2(CN(S(=O)(=O)c3cccc(OC)c3)C2)c2c(n(C)c3cc(OC)ccc23)[C@H]1CO	-2	.	.	.	.	.
CC(=O)Oc1oc(-c2ccccc2)nc1C=Nc1ccccc1	.	.	.	3	-10	.
Cc1cc(C)c(N=Cc2c(O)c3ccccc3oc2=O)c(C)c1	1	0	0	0	55	57*
C=C(C)CNC(=O)CCc1nnc(Cc2cccc(C(F)(F)F)c2)o1	-1	43*	56*	5	78	.
CCn1c(C)cc(C=C2C(=O)c3ccccc3C2=O)c1C	1	0	9	7	5	.
O=C(NCc1ccc(C(=O)N2CCOCC2)cc1)c1cccc(Br)c1	.	.	.	-3	.	.
COc1ccc(/C=C/C(=O)NC(C)CCc2ccccc2)cc1 (stereo unspecified)	.	.	.	-1	-4	-2
C[C@H](CO)N1C[C@H](C)[C@H](CN(C)S(=O)(=O)c2ccc(F)cc2)Oc2c(NC(=O)Nc3ccc4c(c3)OCO4)cccc2C1=O	8	-1	.	.	.	-7
O=S1(=O)c2c(cccc2N2CCC[C@@H]2CO)OCCCN1C1CC1	.	.	.	0	.	.
